# From ChEMBL document CHEMBL3988442, “University of Dundee, Small-Polar-MMV Screening Library” (2021)
# The whole screen tested about 48,000 compounds, of which about 13,000 (27%) showed an effect of 50% or more. The list shows a part of the results.
# System: Wolbachia pipientis
# Test: Anti-Wolbachia Cell-Based Screen
# Type: functional
# Set-up: scale not given: in the data most compounds retested in dose-response had high values
# Conditions: 5 µM
row,SMILES,Percent Effect [%]
1,CCc1cc(N(C)Cc2noc(CC(C)C)n2)ncn1,121.1
2,Cc1cnn(CC2CCCCN2Cc2nc(-c3ccoc3)no2)c1 (configuration not stated),6.468
3,CC(O)CN1CCN(C(=O)c2cccc(CC#N)c2)CC1 (configuration not stated),0.248
4,CN(C)Cc1nn(C)c2c1CN(C(=O)c1ccc[nH]1)C2.O=C(O)C(F)(F)F,-9.086
5,CC(C)N(C)C(=O)C1CSCN1S(=O)(=O)c1ccccc1F (configuration not stated),0.8894
6,CCOCC1c2c(ncn2C(C)C)CCN1C(C)C.O=C(O)C(F)(F)F.O=C(O)C(F)(F)F (configuration not stated),0.9894
7,Cc1ccccc1-n1cc(-c2ccnc(N3CCCC(CN)C3)n2)cn1 (configuration not stated),108.9
8,Cc1ccc(Oc2ncccc2CNC2Cc3ccccc3C2)cn1,12.49
9,CN(Cc1ccncn1)C(=O)c1cccc(CCC(C)(C)O)c1,-19.37
10,O=C(C[C@@H]1COC[C@H]2CN(CC3CCOCC3)C[C@@H]12)N1CCCCO1.O=C(O)C(F)(F)F,-14.45
11,COc1ccc2nc(C3CC3)cc(C(=O)NCCc3nnc[nH]3)c2c1,-12.63
12,COCCNC(=O)NCCS(=O)(=O)N1CCN(c2cccc(C)c2)CC1,9.148
13,CC(C)c1nnc2n1CCN(C(=O)c1ccc(-n3cnnc3)cc1)C2,-1.108
14,Cc1cc(CN(C)CC2CC(C3CCCCC3)=NO2)no1 (configuration not stated),7.354
15,O=C(c1c[nH]cn1)N1CCC(n2cc(-c3ccsc3)nn2)CC1,-0.5309
16,CN1C[C@H](O)[C@]2(CCN(C(=O)NCc3ccccc3)C2)S1(=O)=O,101.7
17,Cc1c(C2NC3(CCCC3)C(=O)N2CC2CC2)cc(C#N)n1C (configuration not stated),-11.2
18,CC(=O)N1CCO[C@@H]2CN(S(=O)(=O)c3ccccc3F)C[C@@H]2C1,-1.494
19,Cc1csc(N2CCN(C(=O)c3cc(C4CC4)[nH]n3)CC2)n1,-15.84
20,CCN(Cc1ccc(-c2ccccn2)cc1)C1CCS(=O)(=O)C1 (configuration not stated),-8.377
21,COc1ccc(CN(Cc2cnn(C)c2)CC(C)C)cn1,-28.68
22,CCCc1nncn1-c1cc(OC)ccc1OC,-4.578

row,SMILES,Percent Effect [%]
1,Cc1nn(C)c2nc(N3CCC(C(O)c4ccccn4)CC3)sc12 (configuration not stated),-0.6588
2,CN(c1ccc2ccccc2c1)S(=O)(=O)c1cc(C(=O)O)cs1,28.59
3,CC(C#N)CN(C)C(=O)CCNC(=O)OCC(F)(F)F (configuration not stated),112.9
4,NCC1CCN(C2CCN(c3ccc(-c4ccco4)cc3)CC2)C1 (configuration not stated),-12.7
5,O=C(NC1CC1)N1C[C@@H]2CCN(C(=O)c3cscn3)[C@@H]2C1,121.3
6,CC(NC(=O)NCCNc1cccc(F)c1C#N)c1cccs1 (configuration not stated),10.58
7,Cc1cccc(C(C(=O)NCC2(Cn3nc(C)cc3C)CC2)N(C)C)c1 (configuration not stated),-2.816
8,O=C(C1SCCc2sccc21)N1CCCCC1 (configuration not stated),1.977
9,Fc1cccc2ncnc(NCCCc3ccncc3)c12,-47.88
10,CCn1cc(Cn2cc(-c3cccc(C(C)N(C)C)c3)nn2)cn1 (configuration not stated),-0.05647
11,C[C@@H]1CN(S(=O)(=O)c2ccc(F)cc2F)C[C@]1(C)O,4.198
12,CN(C)CC1(O)CCCN(C(=O)c2ccccc2-n2cncn2)C1 (configuration not stated),-6.613
13,CSCc1ccc(CNC2CCCN(c3ccc(C)nn3)C2)o1 (configuration not stated),95.39
14,Cc1ccc(C(CNCC2CC2)N2CCOCC2)s1 (configuration not stated),-12.57
15,CN1CCOC(C(=O)Nc2nc(-c3ccc(Cl)cc3)n[nH]2)C1 (configuration not stated),-7.364
16,Cc1cnn(-c2cccc(N3CCCC3)n2)c1,2.122
17,COC(=O)C1=NOC(Cc2cc(OC)c3c(c2)OCO3)C1 (configuration not stated),94.65
18,O=C(c1cccn1Cc1cccs1)N1CCSCC1,87.27
19,CCN1C(=O)CCCC12CCCN(C(=O)c1ccsc1)C2 (configuration not stated),0.7078
20,CC(=O)N(C/C=C/c1ccccc1)CCO,-9.29
21,CS(=O)(=O)NC[C@@H]1OC[C@H]2CN(C(=O)c3ccc[nH]3)CC[C@H]21,-14.53
22,c1ccc(-c2nnc([C@H]3CCN(C4CCC4)C3)o2)cc1,-5.137

row,SMILES,Percent Effect [%]
1,Cc1noc([C@]23COC[C@H]2CN(C(=O)Cc2ccsc2)C3)n1,110.7
2,Cc1cccc(CN2CCc3[nH]nc(C(=O)N4CCOCC4)c3C2)n1,9.618
3,Cc1ccc(C(=O)NCCNS(C)(=O)=O)c(=O)[nH]1,2.203
4,CCC(CC)(CN)NC(C)c1ccccc1 (configuration not stated),4.415
5,CCn1cc(S(=O)(=O)Nc2ccc3[nH]c(C4CCC4)nc3c2)cn1,-33.9
6,Cn1cc(CN2CCC(F)(F)C3(CCN(c4cccnc4)C3)C2)cn1.O=C(O)C(F)(F)F.O=C(O)C(F)(F)F (configuration not stated),116.7
7,Cc1ccc(C(=O)CCC(=O)N2CCC(c3nncn3C)CC2)cc1,-0.3599
8,O=C(NC1CC1)[C@H]1CC[C@@H]2[C@@H](CCN2CCOCc2ccccc2)O1.O=C(O)C(F)(F)F,6.133
9,Cc1ccccc1C(CNc1ncnc2c1CCNC2)N(C)C (configuration not stated),84.04
10,CCc1c(C)nc2n(c1=O)CC(C(=O)NCc1cccs1)CS2 (configuration not stated),101.3
11,CCc1ccc(CN(C)c2cc(COC)nc3ccnn23)cc1,-31
12,O=C(c1cnc2c(cnn2C2CCCC2)c1)N1CCCSCC1,112.1
13,Cc1cc(CN2C[C@@H](C)[C@@]3(CCN(CC(=O)N(C)C)C3=O)C2)oc1C.O=C(O)C(F)(F)F,15.48
14,COc1cc(C)sc1C(=O)N1CCC(Nc2cccnc2)CC1,-10.68
15,Cn1c(-c2ccccc2Cl)nc2cc(C(=O)NC(CO)CO)cnc21,-7.352
16,CC(C)c1ccc(OCCC(=O)N(C)C)cc1,6.13
17,CC(=O)N1CC[C@H](c2nc3cc(F)ccc3o2)C1,5.323
18,Cc1n[nH]c2ncc(CNC3CCN(Cc4ccccn4)CC3)cc12.Cl,0.2679
19,Cl.c1cnc(N2CCCC(NCc3ccc(-n4ccnc4)cc3)C2)nc1 (configuration not stated),24.04
20,Cn1cnnc1CNC(=O)CCCOc1ccccc1Cl,2.629
21,CSc1ccc(C(=O)C2CCCN(C(=O)Cn3cnnn3)C2)cc1 (configuration not stated),-23.42
22,CCN(C)c1ccc(CNS(=O)(=O)CC2CCCO2)cc1F (configuration not stated),-7.103

row,SMILES,Percent Effect [%]
1,CC(C)CCNC(=O)c1ccc(-c2ccco2)[nH]c1=O,11.73
2,CC(C)CC(CNC(=O)c1cccnc1Oc1cccnc1)N(C)C (configuration not stated),-29.76
3,COc1ccnc(N2CCN(CC(=O)N3CCOCC3)CC2)n1,3.835
4,O=C(c1sccc1C1CC1)N1CCCN(Cc2cscn2)CC1,113.8
5,CCC[C@@H]1CN(C(=O)c2cc(-c3cccs3)n(C)n2)C[C@H]1NS(C)(=O)=O,96.45
6,c1ccc(CNC2CCc3ncnn3C2)nc1 (configuration not stated),-4.327
7,CCc1nc(CC(=O)N2CCCC2c2c(C)nn(C)c2OC)cs1 (configuration not stated),118.7
8,CCNC(=O)CNC(=O)Nc1cccc(Cl)c1SC(F)F,-15.46
9,CN1CC(C(=O)NCCc2ccc(Br)cc2F)CC1=O (configuration not stated),108.1
10,O=C(c1cscn1)N1C[C@@H](Oc2cccnc2)[C@H]2OCCC[C@H]21,101.6
11,O=C(NCCc1nnc2n1CCC2)NCC1(c2ccc(F)cc2)CC1,123.4
12,O=C(NCc1ccncc1)N(Cc1ccccc1F)C1CC1,1.311
13,CC[C@H](C)[C@H](NC(=O)Cc1csc(-c2cccc(Cl)c2)n1)C(=O)O,-0.2804
14,CN1CCCC[C@@H]2[C@H]1[C@@H](c1ccccc1)CCN2C(=O)c1ccccc1,-7.424
15,CN(CCN1CCCCC1)C(=O)c1cc(CN2CCOCC2)on1,7.335
16,O=CO.c1cc2nccc(CC3CCCN(Cc4c[nH]cn4)CC3)c2cn1 (configuration not stated),92.48
17,COc1ccc(C2CC(=O)NCc3nc4ccccn4c32)cn1 (configuration not stated),-7.087
18,Cc1nn(C)c(C)c1CCC(=O)N1CCc2sccc2C1,7.197
19,O=C(NCc1ccccc1CO)Nc1ccc2c(c1)CCC2,-12.78
20,O=C(c1ccc(Cl)cc1)N1CC2(CCNC2)OCc2ccccc21 (configuration not stated),113.7
21,COc1ccc2c(ccn2CC(=O)Nc2n[nH]c(C(C)C)n2)c1,99.9
22,COc1ccc(CN(Cc2cnc(N)nc2)CC2CCCO2)c(OC)c1.O=C(O)CC(O)(CC(=O)O)C(=O)O (configuration not stated),113.1

row,SMILES,Percent Effect [%]
1,CCN1CCN(c2ncc(-c3cc(C)no3)c(-c3ccc(C)s3)n2)CC1,-7.299
2,Cc1cnn(CCC(=O)N2CCN(c3ccc(C#N)cn3)CC2)c1,122.4
3,CN1CCC(CN(C)S(=O)(=O)CC2CCCCC2)CC1,-3.898
4,CCc1cnc(N2C[C@H]3C[C@H](C(=O)N4CCOCC4)[C@@H](C2)O3)nc1.O=C(O)C(F)(F)F,104.4
5,CCS(=O)(=O)N1CCC2(CC1)CN(CC1CCOC1)c1ccccc12.O=C(O)C(F)(F)F (configuration not stated),101.7
6,O=C(NC[C@H]1CCCO1)c1ccc(S(=O)(=O)N2C[C@@H]3C[C@H]2CN3)cc1,-5.829
7,COC(=O)N1CCCC(C(=O)Nc2ccccc2CN2CCCC2)C1 (configuration not stated),22.7
8,Cc1noc(C)c1CN(C)C(=O)C1CCCN1S(N)(=O)=O (configuration not stated),1.482
9,COCC1c2c(cnn2C)CCN1C(=O)c1cscn1.O=C(O)C(F)(F)F (configuration not stated),127.3
10,Cc1ccnc(OC[C@@]23CCO[C@@H]2CCN(S(C)(=O)=O)C3)n1,3.207
11,CCN(CCSc1ccccc1)C(=O)c1cn([C@H]2CC[C@@H](N)CC2)nn1,-3.362
12,CCN1CC(C(=O)N2CC(Oc3ccccc3Cl)C2)CC1=O (configuration not stated),-26.5
13,CC(C)S(=O)(=O)CCN1CCN(C(C#N)c2ccccc2)CC1 (configuration not stated),88.63
14,O=C1CCC(=O)N1CCN1CCC(=Cc2ccccc2)CC1,-0.4568
15,Cn1nccc1-c1ncc2c(c1C(=O)O)CCN(Cc1ccncc1)C2.O=C(O)C(F)(F)F.O=C(O)C(F)(F)F,-6.643
16,Cc1ccc(C(C)NC(=O)Nc2ccccc2CN2CCOCC2)o1 (configuration not stated),2.687
17,O=C(c1cccs1)N1CCc2ncnc(C3CCOC3)c2CC1 (configuration not stated),-39.43
18,Cc1cnc(CN(C)C2CCCN(c3cccnn3)C2)cn1 (configuration not stated),107
19,CCc1nc2n(n1)CC(Nc1nc(C)cc(N(C)C)n1)CC2 (configuration not stated),2.422
